Experimental data taken from article PMC9838217, “Structure of SALL4 zinc finger domain reveals link between AT-rich DNA binding and Okihiro syndrome”.
Substitutions are numbered along the chain they refer to.

target: T1, SALL4 ZFC4 WT (HT-SELEX) (Mus musculus, UniProt Q8BX22 870-940); test: HT-SELEX; high values mean tight binding; conditions: protein: recombinant; vector His6-GST; dsDNA, one strand shown
T1 sequence: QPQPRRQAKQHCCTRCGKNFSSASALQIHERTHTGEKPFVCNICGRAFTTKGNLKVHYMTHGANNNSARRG
Method in brief: (§1)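 Library DNA (1.5 µg in cycle one, 200 ng in later cycles) was incubated with 1 µg of purified recombinant mouse SALL4 zinc finger cluster 4, residues 870–940, in 100 µl buffer (10 mM Tris–HCl pH 7.5, 50 mM NaCl, poly(dI-dC), DTT) at room temperature for 10 min. Up to 6 rounds of Ni2+ bead capture, washing, PCR amplification and reselection were run in triplicate. Reads from MiSeq sequencing were scanned for 6-mers. For each canonical k-mer, binding signal is its read fraction as fold change versus the original random library.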

Q: For ATTCTC, which binding signal is on record?
A: 1.41 ± 0.062 fold-change vs cycle 0

Q: With GCATTA as the sequence, how does the binding signal read?
A: 1.15 ± 0.025 fold-change vs cycle 0

Q: TCGTAA was tested. Which binding signal did it give?
A: 1.21 ± 0.0956 fold-change vs cycle 0

Q: How did the binding signal turn out when ACCATA was run?
A: 1.42 ± 0.0615 fold-change vs cycle 0

Q: With AGAATA as the sequence, how does the binding signal read?
A: 2.17 ± 0.0586 fold-change vs cycle 0

Q: How did the binding signal turn out when ACTATG was run?
A: 1.34 ± 0.073 fold-change vs cycle 0

Q: GGAATA was tested. Which binding signal did it give?
A: 1.41 ± 0.0746 fold-change vs cycle 0

Q: Which binding signal does the source give for CTCTTA here?
A: 1.46 ± 0.0534 fold-change vs cycle 0

Q: How did the binding signal turn out when GAACTA was run?
A: 1.37 ± 0.088 fold-change vs cycle 0

Q: For GGTATA, which binding signal is on record?
A: 1.3 ± 0.0598 fold-change vs cycle 0

Q: Which binding signal does the source give for GTGTTA here?
A: 1.31 ± 0.0667 fold-change vs cycle 0

Q: For ACGAAT, which binding signal is on record?
A: 1.18 ± 0.0691 fold-change vs cycle 0

Q: With GAAGTA as the sequence, how does the binding signal read?
A: 1.43 ± 0.0516 fold-change vs cycle 0

Q: Which binding signal does the source give for CAATAG here?
A: 1.21 ± 0.0269 fold-change vs cycle 0

Q: With ATACGA as the sequence, how does the binding signal read?
A: 1.26 ± 0.0299 fold-change vs cycle 0

Q: For ATGATG, which binding signal is on record?
A: 1.43 ± 0.0727 fold-change vs cycle 0

target: T2, SALL4 ZFC4 R900W (HT-SELEX) (Mus musculus, UniProt Q8BX22 870-940, R900W); test: HT-SELEX; high values mean tight binding; conditions: protein: recombinant; vector His6-GST; dsDNA, one strand shown
T2 sequence: T1 sequence with R31W
Method in brief: as §1

Q: With GCATAA as the sequence, how does the binding signal read?
A: 1.11 ± 0.0331 fold-change vs cycle 0

Q: How did the binding signal turn out when ACTGAG was run?
A: 1.01 ± 0.0326 fold-change vs cycle 0

Q: How did the binding signal turn out when CATCTC was run?
A: 1.01 ± 0.0376 fold-change vs cycle 0

Q: For AAACCT, which binding signal is on record?
A: 1.34 ± 0.0189 fold-change vs cycle 0

Q: Which binding signal does the source give for AGGATG here?
A: 1.04 ± 0.0516 fold-change vs cycle 0

Q: How did the binding signal turn out when GAGAGA was run?
A: 1.06 ± 0.0438 fold-change vs cycle 0

Q: For CAGATA, which binding signal is on record?
A: 1.33 ± 0.0549 fold-change vs cycle 0

Q: How did the binding signal turn out when CCAATA was run?
A: 1.24 ± 0.0246 fold-change vs cycle 0

Q: How did the binding signal turn out when ATACCA was run?
A: 1.39 ± 0.0221 fold-change vs cycle 0

Q: With AAATGG as the sequence, how does the binding signal read?
A: 1.16 ± 0.0862 fold-change vs cycle 0

Q: For ATGGAG, which binding signal is on record?
A: 1.04 ± 0.0611 fold-change vs cycle 0

Q: How did the binding signal turn out when ATGCAA was run?
A: 1.18 ± 0.0732 fold-change vs cycle 0

Q: For ATTTGG, which binding signal is on record?
A: 1.09 ± 0.0268 fold-change vs cycle 0

Q: AATACG was tested. Which binding signal did it give?
A: 1.11 ± 0.0569 fold-change vs cycle 0

Q: How did the binding signal turn out when GCTTTA was run?
A: 1.09 ± 0.0574 fold-change vs cycle 0

Q: With ACTCCA as the sequence, how does the binding signal read?
A: 1.03 ± 0.0645 fold-change vs cycle 0

Q: How did the binding signal turn out when ATAGCA was run?
A: 1.21 ± 0.0922 fold-change vs cycle 0
